Screening results (PubChem)
The list is not random: actives were taken first. Their share in the collection is about 2.6%.
MCL1-BIM inh: inhibitors of human MCL1 binding to BIM-BH3 peptide; inhibition, % at 10.9 µM; actives 0.68% (n = 320,000); AID 2057; GST-MCL1 / FITC-Bim-BH3 fluorescence polarization; Q07820;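 active = inhibition above the mean inhibition of all tested compounds plus 3 SD, set per campaign, cut at about 40% in these data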;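 also: higher means more loss of mP so more displacement of Bim peptide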
Target sequence (Q07820 whole entry, looked up): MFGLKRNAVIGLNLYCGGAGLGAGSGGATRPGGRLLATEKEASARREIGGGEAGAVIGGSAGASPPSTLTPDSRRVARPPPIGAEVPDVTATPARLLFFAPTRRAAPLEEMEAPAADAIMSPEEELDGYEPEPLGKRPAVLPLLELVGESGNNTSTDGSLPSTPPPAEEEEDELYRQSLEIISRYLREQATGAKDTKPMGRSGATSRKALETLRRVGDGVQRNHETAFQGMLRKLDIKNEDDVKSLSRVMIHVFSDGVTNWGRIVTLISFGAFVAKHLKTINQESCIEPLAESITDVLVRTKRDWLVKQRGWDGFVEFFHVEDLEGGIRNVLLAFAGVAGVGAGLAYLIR
Mcl1 Noxa PPI: Mcl-1/Noxa interaction inhibition; Q07820; TR-FRET Mcl-1/Noxa peptide binding, 2 h; inhibition, % at 21.7 µM; actives 1.5% (n = 220,000); AID 1022;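 active = compounds that cut the protein-peptide binding signal by more than 50% relative to plate controls in a single-dose test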;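 also: His-tagged Mcl-1 with rhodamine Noxa BH3 peptide and terbium anti-His antibody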
Mcl1-Bid inh: Mcl-1/Bid interaction inhibition; actives 0.97% (n = 220,000); TR-FRET Mcl-1/Bid-Dy647 peptide binding, 1536-well; inhibition, % at 21.7 µM; AID 1021;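 active = compounds that cut the binding signal by more than half at the single screening dose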;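 also: His-tagged Mcl-1 with europium anti-His antibody binding Bid BH3 peptide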
Bim-Mcl-1: inhibitors of Bim-Mcl-1 interaction, human | Q07820 | Bead-based flow cytometry, Bim peptide-Mcl-1 binding | inhibition, % at 10 µM | actives 0.1% (n = 190,000); in the data active = inhibition above about 40%
eIF4E 4G PPI: eIF4E/eIF4G interaction inhibition in translation initiation; P63073+Q04637; inhibition, % at 21.7 µM; TR-FRET eIF4E-eIF4GI(517-606) binding, 2 h; actives 0.37% (n = 220,000);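 active = inhibition above about 30%, limit read from the data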
14-3-3 Bad PPI: disrupts binding of bovine 14-3-3 zeta to phospho-Bad peptide; TR-FRET 14-3-3zeta/Dy647-pBad peptide displacement, 1 h; AID 781; actives 0.71% (n = 220,000); P63103; inhibition, % at 21.7 µM;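 active = inhibition above about 70%, limit read from the data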
Target sequence (P63103 whole entry, looked up): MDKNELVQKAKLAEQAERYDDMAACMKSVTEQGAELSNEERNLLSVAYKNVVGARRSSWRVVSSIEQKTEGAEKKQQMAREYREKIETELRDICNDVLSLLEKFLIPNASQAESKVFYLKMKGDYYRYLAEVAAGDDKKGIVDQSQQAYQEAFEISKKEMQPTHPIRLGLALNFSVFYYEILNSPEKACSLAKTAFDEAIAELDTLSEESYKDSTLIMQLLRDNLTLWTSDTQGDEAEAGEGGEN
A number is an active result; . = inactive; / = not tested or not shown; ! = not active in a repeat; [ ] = dose if it differs, or a comment.

SMILES	MCL1-BIM inh	Mcl1 Noxa PPI	Mcl1-Bid inh	Bim-Mcl-1	eIF4E 4G PPI	14-3-3 Bad PPI
Cc1cc(C)c(NC(=O)CN(C)C(C)C(=O)N2CCc3ccccc32)c(C)c1 (configuration not stated)	.	/	/	/	/	/
CCc1ccc(OC(=O)c2cccnc2)cc1	.	/	/	/	/	/
CCOC(=O)CC1=CSC2=NS(=O)(=O)CCN12	.	74.4	.	.	.	.
O=C(/C=C/c1cccs1)N1CCN(c2ccc(O)cc2)CC1	.	78.6	.	.	.	.
CCOC(=O)C1CCCN(Cc2ccccc2C)C1 (configuration not stated)	.	.	.	.	.	75.6
Cc1nnc(SCc2cc(=O)oc3cc(O)ccc23)n1Cc1ccccc1	.	.	.	.	.	.
CCOc1ccc(C(=O)NCC(=O)OCc2nnc(-c3ccccc3)o2)cc1OCC	.	/	/	/	/	/
COc1ccc(NS(=O)(=O)NC(=O)c2c[nH]c3ccccc23)cc1	.	/	/	/	/	/
Cc1cc(C)c(C)c(OCCCN(C)C)c1	.	.	53.1	.	.	.
Cn1ncc([N+](=O)[O-])c1C(=O)Nc1ccc(-c2nc3ccccc3o2)cc1	.	.	.	.	.	.
CCOc1cc(/C=N/Nc2nn3cnnc3c3ccccc23)ccc1O	.	56	.	/	.	.
CCOC(=O)/C(C#N)=C/c1ccc(OC(=O)c2ccccn2)cc1	.	.	.	.	30.7	81.4[fluorescence artefact?]
CCOC(=O)Nc1ccc2c(c1)N(C(=O)OCCN(C)C)c1ccccc1CC2	.	.	76!	.	.	.
CN(C(=O)CCNC(=O)N1CC(=O)Nc2ccccc21)C1CCCCC1	.	/	/	/	/	/
Cc1ccc(-c2nnc(N3CC(C)OC(C)C3)c3ccccc23)cc1 (configuration not stated)	.	.	91	.	.	75
COc1ccc(S(=O)(=O)N2CCCCC2)cc1NC(=O)c1cncc(Br)c1	.	/	/	/	/	/
C/C(=N\NC(=O)CN(c1ccc(Oc2ccccc2)cc1)S(C)(=O)=O)C(C)(C)C	.	.	.	.	.	.
CSCCC(NC(=O)c1ccco1)C(=O)NCC1CCCO1 (configuration not stated)	.	/	/	/	/	/
CCOc1ccc(N=CC2=C(O)CC(c3ccco3)CC2=O)cc1 (configuration not stated)	.	.	.	.	.	.
O=C(c1cnn(C(=O)CN2CCCC2=O)c1)c1ccccc1O	.	/	/	/	/	/
O=C(Nc1ccccc1)C1=C[C@H](c2ccc(Br)cc2)C[C@H](OCc2ccc(CO)cc2)O1	.	.	.	.	.	.
O=C1c2cccc3cccc(c23)C(=O)N1OS(=O)(=O)c1ccc(Br)cc1	.	.	.	.	.	.
Cc1ccc2cc3c(nc2c1)OCC3	.	.	.	/	.	.
COc1ccc(Nc2ncc(C(=O)O)c3ccccc23)cc1	.	.	.	.	/	/
Cc1ccc(NC(=O)Nc2sc(=S)n(C)c2C)cc1	.	54	.	.	.	.
SMILES	MCL1-BIM inh	Mcl1 Noxa PPI	Mcl1-Bid inh	Bim-Mcl-1	eIF4E 4G PPI	14-3-3 Bad PPI
COc1cccc(N2CCN(CC(=O)NC(=O)NCc3ccco3)CC2)c1	.	62	.	.	.	.
Cc1ccccc1OCC(=O)N/N=C/c1ccc([N+](=O)[O-])o1	.	.	.	.	.	.
C=C(C)C(=O)Nc1cccc(C2=NOC3(C2)C[C@H](C(N)=O)N(C(=O)/C=C/C)C3)c1 (some centres not stated)	.	76.1	.	/	.	.
Cc1cc(NC(=O)c2cc3cccc([N+](=O)[O-])c3[nH]2)ccc1F	.	54.3	.	/	.	.
O=c1oc2ccccc2c(O)c1/C=C1\C=Nc2ccccc21	.	78.2	.	.	.	.
Cc1ccc2nc3c(cc(C(=O)NCCc4ccccc4)c(=N)n3CCCN3CCOCC3)c(=O)n2c1	.	/	/	/	/	/
Cc1ccc(/C=C/C2=Cc3c(sc(NC(=O)CSc4n[nH]c(N)n4)c3C#N)C(C)(C)C2)o1	60.7	96.9	.	.	.	.
O=C(CN(C(=O)c1csnn1)c1cccc2ccccc12)NC1CCCC1	.	.	.	.	.	.
Cc1ccc(S(=O)(=O)C(CCC(=O)N2CCOCC2)S(=O)(=O)c2ccc(C)cc2)cc1	.	99.8	.	.	.	.
CCOc1ccc2c(c1)nc(SCC(=O)c1cccs1)n2C	.	.	.	.	.	72.7
CCn1c(-c2nn(-c3ccc(C)cc3)ccc2=O)n[nH]c1=S	.	.	.	.	.	88.2
COc1ccc(N(C(C)=O)C2C=CS(=O)(=O)C2)c(OC)c1 (configuration not stated)	.	.	.	.	.	.
O=C1OCc2cccc([N+](=O)[O-])c21	.	.	.	.	.	.
COc1cc(CN2CCNC(=O)C2CC(=O)NC2CCCC2)cc(OC)c1 (configuration not stated)	.	/	/	/	/	/
COCCNC(=O)c1ccc(CN2CCOCC2)cc1	.	.	.	.	.	.
O=c1[nH]c(=S)[nH]c2nc(-c3cccs3)cc(C(F)(F)F)c12	.	/	/	/	/	/
COC(=O)/C=C(\C)N=Nc1c(O)[nH]c2ccccc12	.	51.6	.	/	.	.
CCc1ccc(NS(=O)(=O)c2c(C(=O)N3CCCCCC3)c(C)n(C)c2C)cc1	.	/	/	/	/	/
Cc1cccn2c(=O)c3cc(C(=O)NCCCn4ccnc4)n(C)c3nc12	46.8	.	.	.	.	.
COc1ccc(NC(=O)COC(=O)CCc2ccccc2)c(OC)c1	.	/	/	/	/	/
CCCOc1ccc(/C(O)=C2\C(=O)C(=O)N(CCCOC)C23C(=O)N(C)c2ccccc23)cc1 (configuration not stated)	.	.	.	.	.	70
O=C(OCC(=O)N1CCCC1=O)C1COc2ccccc2O1 (configuration not stated)	.	58	.	.	.	.
N#Cc1c(/N=C/C=C/c2ccccc2)sc2c1CCCC2	.	.	.	.	.	.
COc1cc(-c2nc3cnccn3c2Nc2ccccc2)ccc1O	.	54.6	.	.	.	.
C=CCc1cccc2cc(C(=O)Nc3ccc(S(=O)(=O)Nc4nnc(CC)s4)cc3)c(=O)oc12	.	107.5	72.0	.	.	.
C[C@H]1CN(CCc2ccccc2)C(=O)[C@@H]1CC(=O)NCc1ccccc1	.	/	/	/	/	/
CCCCC(C(=O)OCC)C(N)Cc1ccc(F)cc1 (configuration not stated)	.	.	.	98	.	.
O=C(O)C1CC(O)CN1C(=O)c1ccco1 (configuration not stated)	.	.	.	.	/	/
